The text below walks through data of PubChem BioAssay (NCATS).

Unmarked numbers belong to inactive results. For part of these data: Entries with a potency or affinity are not part of this list. Active and inactive are the calls of the source. No rule for the calls is given here.

For assay [1] the following is noted: Ebola virus entry assay, green fluorescence channel.
The conditions of assay [2]: Ebola virus entry assay, blue channel fluorescence.
For assay [3] the following is noted: Ebola virus entry assay, ratio channel.
For assay [4] the following is noted: Ebola virus entry assay, green channel fluorescence.
The conditions of assay [5]: Ebola virus entry assay, reporter ratio channel; Channel type: primary.
The conditions of assay [6]: Ebola virus entry assay, blue channel (ratio component).
For efficacy in this document: 0% is about no effect.

In the case of `CC(=O)Nc1ccc(S(=O)(=O)Nc2ccc([N+](=O)[O-])cc2)cc1`, in assay [1], the efficacy is -17.6%. Further, the outcome in assay [2], in assay [3], in assay [4], in assay [5] and in assay [6] was inactive.
For `N[C@@H](CSSC[C@H](N)C(=O)O)C(=O)O`, the efficacy in assay [1] was -14.5%. The result in assay [2], in assay [3], in assay [4], in assay [5] and in assay [6] was inactive.
With `O=C(CCN1CCN(CCO)CC1)N1c2ccccc2Sc2ccc(C(F)(F)F)cc21`, the efficacy in assay [1] was 14.8%. The result in assay [2], in assay [3], in assay [4], in assay [5] and in assay [6] was inactive.
As for `C[C@H]1NCc2cc(-c3ccc4c(=O)c(C(=O)O)cn(C5CC5)c4c3OC(F)F)ccc21`, the efficacy in assay [1] was -19.7%. Further, the compound was called inactive in assay [2], in assay [3], in assay [4], in assay [5] and in assay [6].
Regarding `O=C(O)CN(CCOCCOCCN(CC(=O)O)CC(=O)O)CC(=O)O`, the efficacy in assay [1] was 19.2%. The compound was called inactive in assay [2], in assay [3], in assay [4], in assay [5] and in assay [6].
As for `CN1[C@@H]2CC[C@H]1CC(OC(=O)c1c[nH]c3ccccc13)C2` (stereo partly specified), the efficacy in assay [1] was 45%. In addition, the compound was called inactive in assay [2], in assay [3], in assay [4] and in assay [6]. Moreover, the AC50 (commonly the midpoint of the concentration-response curve, whichever way the signal moves) in assay [5] is 39.8 µM (active).
